# PAX8 inh HTS: inhibitors of PAX8 transcriptional activity in RMG-I cells; AID 652154; 360,000 compounds, 1.2% hits; RMG-I TPO-luciferase reporter, SteadyGlo, 24 h; inhibition, % at 12.6 µM;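 active = mean replicate inhibition at least 60% with every replicate also reaching 60%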;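 also: luciferase light reporting Pax8 driven TPO promoter activity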
# NSD2 inh: NSD2 (human) methyltransferase inhibition; O96028; NSD2 peptide methylation, AlphaScreen, 120 min; inhibition, % at 12.5 µM; 310,000 compounds, 0.54% hits; AID 743445; in the data active = inhibition above about 50%
# Env fusion inh: HIV envelope-mediated fusion inhibition | 360,000 compounds, 1.1% hits | HeLa-JRFL Env/CEM21 cell fusion, luciferase | inhibition, % at 12.3 µM;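 active = mean replicate inhibition score of at least 50 and every replicate individually at or above 50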
# LMP1 NFkB inh: inhibitors of Epstein-Barr LMP1-induced NF-kappaB reporter. 350,000 compounds, 0.69% hits. LMP1-induced NF-kappaB luciferase reporter cells, luminescence. AID 504558. inhibition, % at 12.5 µM; in the data active = inhibition above about 41%
# Shn3 3UTR inh: reduces Shn3 3'UTR luciferase signal in osteoblasts | AID 588674 | inhibition, % at 12.5 µM | 360,000 compounds, 0.52% hits | Clone20 osteoblast Shn3 3'UTR firefly luciferase, 24 h;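 active = mean inhibition of at least 75% with every replicate also reaching 75%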
# Glyco luc inh: N-linked glycosylation inhibition; D54 ERlucT glycosylation luciferase reporter, 24 h; percent of 100 nM tunicamycin response; reporter increase, % at 12.5 µM; 360,000 compounds, 0.23% hits;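 active = mean luciferase reporter signal, scaled so untreated is 0 and the glycosylation-blocking control 100, at or above a set limit in every replicate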;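 also: luciferase carries N-glycosylation sites so blocking glycosylation raises the light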
# Numbers stand for hits; – = inactive; · = no result given; [ ] = another dose, or the depositor's remark. Compounds with a hit are over-represented: about 2.8% of the library has one in this group of screens.
SMILES,PAX8 inh HTS,NSD2 inh,Env fusion inh,LMP1 NFkB inh,Shn3 3UTR inh,Glyco luc inh
C[C@H]1CCCCO[C@H](CN(C)C(=O)Nc2ccc(C(F)(F)F)cc2)[C@@H](C)CN([C@@H](C)CO)C(=O)c2cc(NS(=O)(=O)c3ccc(F)cc3)ccc2O1,84,·,78[16.7 µM],·,·,·
COc1ccc2c3c(n(C)c2c1)[C@@H](CO)N(C(=O)c1ccc(F)cc1)CC31CCN(C(=O)c2ccc(F)cc2)CC1,·,·,–,·,·,·
CCCc1nc2ccc(NC(=O)c3cccs3)cc2c(=O)n1Cc1ccccc1Cl,–,–,–,–,–,–
c1ccc(CCCCN2C(Nc3ccccc3)=NC[C@@H]2Cc2ccccc2)cc1,–,·,–,–,–,–
COc1ccc(/C=N/NS(=O)(=O)c2ccc(C)cc2)cc1OC(=O)c1ccccc1,·,–,·,–,–,–
CC1CCN(c2ccc(-c3ccc(NC(=O)C(F)(F)F)cc3)nn2)CC1,·,–,·,45.6,–,–
Cc1cccc(N(Cc2cc(=O)[nH]c3ccccc23)C(=O)CCl)c1,115,–,82,–,–,–
NC(=O)c1ccc(N=Cc2ccc([N+](=O)[O-])s2)cc1,–,–,–,–,–,44
CCN(CC)S(=O)(=O)c1cccc(C(=O)N/N=C(\C)c2ccc(O)cc2O)c1,–,–,–,–,93,–
O=C(C1CCC(=O)N(C2CCCC2)C1)N1CCN(c2ccc(Cl)cc2)CC1 (stereo not drawn),–,–,–,–,–,–
COc1ccc(N2C(=O)CC(Sc3nc(C)cc(C)c3C#N)C2=O)cc1 (stereo not drawn),·,–,–,–,–,–
COc1ccccc1NC(=S)N1CCN(c2ccccc2F)CC1,–,–,–,–,–,–
C[C@@H]1CN([C@H](C)CO)C(=O)c2cc(NC(=O)Nc3ccccc3)ccc2O[C@@H](C)CCCCO[C@H]1CN(C)C,–,·,–,·,·,·
O=S(=O)(NCC1CCCO1)c1cnc(Cl)c(Br)c1 (stereo not drawn),109.7,–,·,–,–,–
C[C@@H]1CCCCO[C@@H](CN(C)Cc2ccc(C(F)(F)F)cc2)[C@@H](C)CN([C@H](C)CO)C(=O)c2cc(NC(=O)Cc3ccccc3)ccc2O1,–,·,–,·,·,·
O=C1CN(S(=O)(=O)Cc2ccccc2)C[C@@H]2[C@H](c3ccc(C#Cc4ccc(F)cc4)cc3)[C@H](CO)N12,80.2,·,·,·,·,·
CC(=O)N1c2ccc(S(=O)(=O)N3CCC(C(=O)Nc4cccc(Cl)c4)CC3)cc2CC1C (stereo not drawn),–,–,–,–,89.1,–
CCn1c(C)cc(C(=O)COC(=O)c2ccccc2[N+](=O)[O-])c1C,·,–,·,87,94,–
Cc1cccc2c(C(=O)O)cc(-c3cccnc3)nc12,66.4,–,–,–,–,–
C[C@@H]1CCCCO[C@@H](CN(C)C(=O)CCCN(C)C)[C@H](C)CN([C@@H](C)CO)C(=O)c2cc(NC(=O)CCCN(C)C)ccc2O1,–,·,–,·,·,·
Cc1ccc2cc(C#N)c(NCCNC(=O)C3CCC3)nc2c1C,·,–,106.0,–,–,–
N#C[C@@H]1[C@H](c2ccc(-c3cccc(F)c3)cc2)[C@H](CO)N1C(=O)c1cccnc1,–,·,66[16.7 µM],·,·,·
CCCN(C)C[C@H]1OCCCC[C@H](C)Oc2ccc(NS(=O)(=O)c3c(C)noc3C)cc2C(=O)N([C@@H](C)CO)C[C@H]1C,–,·,–,·,·,·
COc1ccc(NC(=O)C2CCCN(S(=O)(=O)c3cccc4nonc34)C2)c(OC)c1 (stereo not drawn),–,–,–,63,–,–
C[C@H](O)C#Cc1cnc2c(c1)C(=O)N([C@H](C)CO)C[C@@H](C)[C@@H](CN(C)Cc1ccc(-c3ccccc3)cc1)O2,65,·,–,–,–,–
O=C(N[C@H]1CC[C@H](CC(=O)N2CCc3ccccc3C2)O[C@H]1CO)C1CC1,–,·,–,·,·,·
Cc1cc(C(=O)Nc2cccc3c2O[C@H](CN(C)Cc2ccncc2)[C@@H](C)CN([C@H](C)CO)C3=O)n(C)n1,–,·,·,·,·,·
Cc1ccc(S(=O)(=O)N(C)C[C@H]2OCCCC[C@H](C)Oc3ccc(NS(=O)(=O)c4ccc(F)cc4)cc3C(=O)N([C@H](C)CO)C[C@@H]2C)cc1,80.0,·,–,·,·,·
C/C(=N\Nc1ccc(Cl)c(C(=O)O)c1)c1ccc2c(c1)OCO2,–,·,–,–,–,–
